Laboratory results as given in PubChem BioAssay (NCATS).
Several values for one entry are separate records, joined by “and”; a condition that tells them apart may be missing. Equal entries are not always repeated. Records with an inconclusive call do not appear. Activity calls are given as the source filed them. The call rests on the fitted dose curve; in most records, active means well fitted inhibition curve with a large enough effect; inconclusive means small, poorly fitted or top-dose-only effect; inactive means flat fitted curve, though single readings scatter.
On the % scale 0 is the no-effect control and ±100 the full control effect.

These molecules were tested on KB-3-1 (assay: Cytotoxic Profiling of Annotated Libraries Using Quantitative High-Throughput Screening (AID 1296008; further: nearly all actives have a fitted effect of over 60% in size)). Conditions: Five cell lines viability, CellTiter-Glo ATP luminescence, 48-72 h; max response: active compounds read low.
Procedure, shortened: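 Cells exposed to compounds for 48 or 72 hr at 37 degrees Celsius. Viability read as ATP-coupled luminescence with CellTiter-Glo after 10 min at room temperature.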
In the case of O=C1/C(=C\c2cccs2)CCC/C1=C\c1cccs1, the max response is reported as 8.4% (inactive). COC(=O)[C@H]1[C@H]2C[C@@H]3c4[nH]c5cc(OC)ccc5c4CCN3C[C@H]2C[C@H](OC)[C@@H]1OC was tested, and the max response was 14.2% (inactive). For CCOC(=O)Cc1ccc(-c2ccccc2)cc1, the max response was 6.55% (inactive). For NC(=O)[C@@H]1C[C@]2(NC(=O)NC2=O)c2cc(F)ccc2O1, the max response was -7.8% (inactive). CC(=O)c1ccc2c(c1)N(CCCN1CCN(CCO)CC1)c1ccccc1S2 was tested, and the max response was 1.1% (inactive). For CO/N=C(\C(=O)N[C@@H]1C(=O)N2C(C(=O)O)=C(CSC(=O)c3ccco3)CS[C@H]12)c1csc(N)n1, the max response was 1.31% (inactive). CC(=O)OCC1=C(C(=O)O)N2C(=O)[C@@H](NC(=O)Cc3ccccc3)[C@H]2SC1 was tested, and the max response was -5.45% (inactive). In the case of NC(=O)CC[C@@H]1NC(=O)[C@H](Cc2ccccc2)NC(=O)[C@H](Cc2ccc(O)cc2)NC(=O)[C@@H](N)CSSC[C@@H](C(=O)N2CCC[C@H]2C(=O)N[C@@H](CCCN=C(N)N)C(=O)NCC(N)=O)NC(=O)[C@H](CC(N)=O)NC1=O, the max response is reported as 22.3% (inactive) and -14.9% (inactive). CCc1cn([C@H]2C[C@H](O)[C@@H](CO)O2)c(=O)[nH]c1=O was tested, and the max response was 5.47% (inactive). For COc1cc(NCCCC(C)N)c2ncccc2c1 (configuration not stated), the max response was -4.33% (inactive). COc1ccc2c(c1)OC(C)(C)C(c1ccccc1)C2c1ccc(OCCN2CCCC2)cc1 (configuration not stated) was tested, and the max response was -26.5% (inactive). CC(C)CN(C[C@@H](OP(=O)(O)O)[C@H](Cc1ccccc1)NC(=O)O[C@H]1CCOC1)S(=O)(=O)c1ccc(N)cc1 was tested, and the max response was 1.96% (inactive).
